# Data from PubChem BioAssay (Tox21).
# Values without a mark were called inactive. Results filed as inconclusive are left out. Entries that show only a call come without a potency. Calls of active or inactive are those of the source. Unless noted, calls follow the shape of the dose curve; as a rule, active = well fitted curve in the direction sought with a large enough effect in the repeat runs; inconclusive = weak or mixed curves; inactive = no such curve, though single readings can be large; an effect the other way counts as inactive or inconclusive.
# Key:
# [1] = molecular target: Thyrotropin receptor (Homo sapiens) (UniProt P16473); assay: qHTS assay to identify small molecule agonists of the thyroid stimulating hormone receptor (TSHR) signaling pathway (AID 1224843; calls by dose curve; also: nearly all actives have a fitted effect of over 45% in size; also: potency is read from the fitted curve at half-maximal effect)
# Thyrotropin receptor (Homo sapiens), sequence (P16473 whole entry, looked up): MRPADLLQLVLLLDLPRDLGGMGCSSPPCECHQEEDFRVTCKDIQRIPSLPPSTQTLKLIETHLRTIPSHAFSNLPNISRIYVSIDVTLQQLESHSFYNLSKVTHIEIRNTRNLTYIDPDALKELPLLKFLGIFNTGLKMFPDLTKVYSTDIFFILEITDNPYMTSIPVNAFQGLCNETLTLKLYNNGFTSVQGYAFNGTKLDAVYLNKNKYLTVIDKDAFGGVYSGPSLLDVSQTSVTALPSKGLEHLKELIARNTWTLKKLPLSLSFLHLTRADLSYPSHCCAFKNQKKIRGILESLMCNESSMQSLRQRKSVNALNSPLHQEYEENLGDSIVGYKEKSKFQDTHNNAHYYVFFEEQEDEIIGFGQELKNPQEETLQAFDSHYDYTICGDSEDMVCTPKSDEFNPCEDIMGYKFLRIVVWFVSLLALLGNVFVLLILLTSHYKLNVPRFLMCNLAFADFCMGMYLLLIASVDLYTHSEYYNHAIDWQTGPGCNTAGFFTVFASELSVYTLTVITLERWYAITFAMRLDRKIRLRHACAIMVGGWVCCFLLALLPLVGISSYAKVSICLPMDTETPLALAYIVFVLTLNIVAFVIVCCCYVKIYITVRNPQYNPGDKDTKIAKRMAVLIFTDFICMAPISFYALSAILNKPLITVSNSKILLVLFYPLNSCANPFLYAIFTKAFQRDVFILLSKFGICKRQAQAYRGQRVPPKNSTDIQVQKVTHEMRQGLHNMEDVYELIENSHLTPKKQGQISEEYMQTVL
# In short: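 Screening of the Tox21 10K collection used HEK293 cells engineered with TSHR at 800 cells per well. After a 30-min room-temperature compound exposure, HTRF cAMP reagents were added and fluorescence recorded 1 h later.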
# [2] = qHTS assay to identify small molecule agonists of the hypoxia (HIF-1) signaling pathway - cell viability counter screen (AID 1224844; calls by dose curve; also: nearly all actives have a fitted effect of over 50% in size)
# In short: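 Multiplexed with the HRE beta-lactamase assay, this viability read used CellTiter-Glo luminescence (30 min, RT) on HRE-bla ME-180 cells treated 17 hrs with compounds in 0.5% dialyzed FBS medium.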
# [3] = qHTS assay to identify small molecule agonists of H2AX (AID 1224845; active = well fitted activation curve with a large enough effect in the signal ratio in the repeat runs, not every such curve was filed as active; the % refers to the signal ratio)
# In short: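 Phospho-H2AX Ser139 measured by HTRF (ex 320 nm; em 665 and 620 nm) after 24 hr antibody incubation. Compounds, 15 concentrations, 0.76% DMSO, were applied to CHO-K1 cells for 3hr at 37C before lysis.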
# [4] = qHTS assay to identify small molecule agonists of the hypoxia (HIF-1) signaling pathway (AID 1224846; active = well fitted activation curve with a large enough effect in the signal ratio in the repeat runs, not every such curve was filed as active; the % refers to the signal ratio)
# In short: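 Hypoxia-pathway activation was scored as increased beta-lactamase from an HRE-controlled reporter in ME-180 cells; plated at 2,000 cells per well with 0.5% dialyzed FBS, they were exposed 17 hrs to compounds and then given CCF4-AM.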
# [5] = qHTS assay to identify small molecule agonists of H2AX - cell viability counter screen (AID 1224847; calls by dose curve; also: top concentration of the series differs between compounds; nearly all actives have a fitted effect of over 30% in size)
# In short: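 Wild-type CHO-K1 cells (10% FBS medium) were plated overnight at 37C, exposed to compounds at 15 concentrations for 3 hr at 37C (0.76% DMSO final), and viability was read as CellTiter-Glo luminescence after 30 min at room temperature.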
# [6] = qHTS RealTime-Glo MT Cell Viability Assay in HepG2 cells - 24 hour (AID 1224867); also: nearly all actives have a fitted effect of over 50% in size
# In short: (§1)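 Cells + NanoLuc/prosubstrate dispensed (600 cells/well) → 5 h at 37 C/5% CO2 → compounds in DMSO transferred → 40 h incubation at 37 C, luminescence read at 0, 8, 16, 24, 32, 40 h.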
# [7] = qHTS RealTime-Glo MT Cell Viability Assay in HEK293 cells - 32 hour (AID 1224868); also: top concentration of the series differs between compounds; nearly all actives have a fitted effect of over 50% in size
# In short: (§2)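 Tox21 10K qHTS, HEK293, 600 cells/well, RealTime-Glo reagent co-dispensed with cells; 5 h preincubation, compound by pintool, 37 C, luminescence at 0–40 h.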
# [8] = A CellTox Green Cytotoxicity Assay to monitor cytotoxicity in HEK293 cells - 0 hour (AID 1224869); also: nearly all actives have a fitted effect of over 50% in size
# In short: (§3)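 Seeding of HEK293 cells together with cytotoxicity dye preceded a 5 h incubation at 37 C/5% CO2. Test compounds in DMSO were then added and fluorescence monitored across 40 h.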
# [9] = qHTS RealTime-Glo MT Cell Viability Assay in HepG2 cells - 40 hour (AID 1224870); also: nearly all actives have a fitted effect of over 50% in size
# In short: (§4)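 Real-time viability: cells seeded at 600 per well together with NanoLuc and cell-permeant prosubstrate, compounds added after 5 h incubation. Luminescence tracked at 0, 8, 16, 24, 32 and 40 h of exposure.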
# [10] = A CellTox Green Cytotoxicity Assay to monitor cytotoxicity in HEK293 cells - 40 hour (AID 1224871); also: nearly all actives have a fitted effect of over 45% in size
# In short: as §3
# [11] = qHTS RealTime-Glo MT Cell Viability Assay in HepG2 cells - 8 hour (AID 1224873); also: nearly all actives have a fitted effect of over 55% in size
# In short: as §4
# [12] = qHTS RealTime-Glo MT Cell Viability Assay in HEK293 cells - 40 hour (AID 1224874); conditions: RealTime-Glo luminescence; max response: hits give low values; also: nearly all actives have a fitted effect of over 50% in size; also: potency is read from the fitted curve at half-maximal effect
# In short: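 Tox21 screen in HEK293 using RealTime-Glo MT chemistry, with cells and reagent co-dispensed. Luminescence proportional to viable cell number was captured at intervals during 40 h compound exposure at 37 C.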
# [13] = A CellTox Green Cytotoxicity Assay to monitor cytotoxicity in HEK293 cells - 24 hour (AID 1224875); also: series mostly up to about 77 µM; nearly all actives have a fitted effect of over 45% in size
# In short: as §3
# [14] = A CellTox Green Cytotoxicity Assay to monitor cytotoxicity in HepG2 cells - 16 hour (AID 1224876); also: nearly all actives have a fitted effect of over 45% in size
# In short: (§5)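 Nonlytic assay: viable cells exclude the dye, so fluorescence scales with cell death. HepG2 at 600 cells/well, compounds added after 5 h, signal read across 40 h.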
# [15] = qHTS RealTime-Glo MT Cell Viability Assay in HepG2 cells - 32 hour (AID 1224877); also: nearly all actives have a fitted effect of over 55% in size
# In short: as §1
# [16] = qHTS RealTime-Glo MT Cell Viability Assay in HEK293 cells - 16 hour (AID 1224872)
# In short: as §2
# [17] = A CellTox Green Cytotoxicity Assay to monitor cytotoxicity in HepG2 cells - 24 hour (AID 1224878); also: nearly all actives have a fitted effect of over 45% in size
# In short: as §5
# [18] = A CellTox Green Cytotoxicity Assay to monitor cytotoxicity in HepG2 cells - 40 hour (AID 1224879); also: nearly all actives have a fitted effect of over 40% in size
# In short: as §5
smiles,measurement,setting,value
CC(C)(C)OC(=O)c1ccc(O)cc1,Potency,[1],inactive
same,outcome,[2],inactive
same,outcome,[3],inactive
same,outcome,[4],inactive
same,Potency,[5],inactive
same,outcome,[6],inactive
same,Potency,[7],inactive
same,outcome,[8],inactive
same,outcome,[9],inactive
same,Potency,[10],inactive
same,outcome,[11],inactive
same,max response,[12],-26.7%
same,outcome,[13],inactive
same,outcome,[14],inactive
same,outcome,[15],inactive
C=C(C)C1CCC(C)(O)CC1 (stereo not drawn),Potency,[1],inactive
same,outcome,[2],inactive
same,outcome,[3],inactive
same,outcome,[4],inactive
same,Potency,[5],inactive
same,outcome,[6],inactive
same,Potency,[7],inactive
same,outcome,[8],inactive
same,outcome,[9],inactive
same,Potency,[10],inactive
same,Potency,[16],inactive
same,outcome,[11],inactive
same,max response,[12],2.04%
same,outcome,[13],inactive
same,outcome,[15],inactive
same,outcome,[17],inactive
same,Potency,[18],inactive
NS(=O)(=O)c1cc2c(cc1Cl)CN(C1CCCCC1)C2=O,Potency,[1],inactive
same,outcome,[2],inactive
same,outcome,[3],inactive
same,outcome,[4],inactive
same,Potency,[5],inactive
same,outcome,[6],inactive
same,outcome,[8],inactive
same,outcome,[9],inactive
same,Potency,[10],inactive
same,outcome,[11],inactive
same,Potency,[12],9.52 µM (active)
same,outcome,[13],inactive
same,outcome,[15],inactive
same,outcome,[17],inactive
same,Potency,[18],inactive
O=C(O)CCSSCCC(=O)O,Potency,[1],inactive
same,outcome,[2],inactive
same,outcome,[3],inactive
same,outcome,[4],inactive
same,Potency,[5],inactive
same,outcome,[6],inactive
same,Potency,[7],inactive
same,outcome,[8],inactive
same,outcome,[9],inactive
same,Potency,[10],inactive
same,Potency,[16],inactive
same,outcome,[11],inactive
same,max response,[12],7.07%
same,outcome,[13],inactive
same,outcome,[14],inactive
same,outcome,[17],inactive
same,Potency,[18],inactive
Cc1[nH]cnc1-c1ccc(Cl)cc1,Potency,[1],inactive
same,outcome,[2],inactive
same,outcome,[3],inactive
same,outcome,[4],inactive
same,Potency,[5],inactive
same,outcome,[6],inactive
same,outcome,[8],inactive
same,outcome,[9],inactive
same,Potency,[10],inactive
same,Potency,[16],inactive
same,outcome,[11],inactive
same,max response,[12],-3.17%
same,outcome,[13],inactive
same,outcome,[14],inactive
same,outcome,[15],inactive
same,outcome,[17],inactive
same,Potency,[18],inactive
O=C(O)Cc1ccc(Cl)cc1Cl,Potency,[1],inactive
same,outcome,[2],inactive
same,outcome,[3],inactive
same,outcome,[4],inactive
same,Potency,[5],inactive
same,outcome,[6],inactive
same,Potency,[7],inactive
same,outcome,[8],inactive
same,Potency,[10],inactive
same,Potency,[16],inactive
same,max response,[12],-0.186%
same,outcome,[13],inactive
O=C(/N=N/C(=O)OCc1ccccc1)OCc1ccccc1,Potency,[1],24.3 µM (active)
same,outcome,[2],inactive
same,outcome,[3],inactive
same,outcome,[4],inactive
same,Potency,[5],inactive
same,outcome,[6],inactive
same,Potency,[7],inactive
same,outcome,[8],inactive
same,outcome,[9],inactive
same,Potency,[10],inactive
same,Potency,[16],inactive
same,max response,[12],-13.7%
same,outcome,[13],inactive
same,outcome,[14],inactive
same,outcome,[15],inactive
same,outcome,[17],inactive
same,Potency,[18],inactive
CC1(C)S[C@@H]2[C@H](N=CN3CCCCCC3)C(=O)N2[C@H]1C(=O)O,Potency,[1],inactive
same,outcome,[2],inactive
same,outcome,[3],inactive
same,outcome,[4],inactive
same,Potency,[5],inactive
same,outcome,[6],inactive
same,Potency,[7],inactive
same,outcome,[8],inactive
same,Potency,[10],inactive
same,Potency,[16],inactive
same,outcome,[11],inactive
same,max response,[12],6.57%
same,outcome,[13],inactive
same,outcome,[14],inactive
same,outcome,[15],inactive
same,Potency,[18],inactive
CC(C)N(c1ccccc1)C(C)C,Potency,[1],inactive
same,outcome,[2],inactive
same,outcome,[3],inactive
same,outcome,[4],inactive
same,Potency,[5],inactive
same,outcome,[6],inactive
same,Potency,[7],inactive
same,outcome,[8],inactive
same,outcome,[9],inactive
same,Potency,[10],inactive
same,outcome,[11],inactive
same,max response,[12],4.56%
same,outcome,[13],inactive
same,outcome,[14],inactive
same,outcome,[15],inactive
same,outcome,[17],inactive
same,Potency,[18],inactive
CCOCCOC(=O)/C=C/c1ccc(OC)cc1,Potency,[1],inactive
same,outcome,[2],inactive
same,outcome,[3],inactive
same,outcome,[4],inactive
same,Potency,[5],inactive
same,outcome,[6],inactive
same,Potency,[7],inactive
same,outcome,[8],inactive
same,outcome,[9],inactive
same,Potency,[10],inactive
same,outcome,[11],inactive
same,max response,[12],4.37%
same,outcome,[13],inactive
same,outcome,[14],inactive
same,outcome,[15],inactive
same,outcome,[17],inactive
same,Potency,[18],inactive
C[C@H](N)[C@H](O)c1cccc(O)c1,Potency,[1],inactive
same,outcome,[2],inactive
same,outcome,[3],inactive
same,outcome,[4],inactive
same,Potency,[5],inactive
same,outcome,[6],inactive
same,outcome,[8],inactive
same,outcome,[9],inactive
same,Potency,[10],inactive
same,outcome,[11],inactive
same,max response,[12],-0.629%
same,outcome,[13],inactive
same,outcome,[15],inactive
same,outcome,[17],inactive
same,Potency,[18],inactive
CCOC(=O)/C=C/c1ccccc1,Potency,[1],inactive
same,outcome,[2],inactive
same,outcome,[3],inactive
same,outcome,[4],inactive
same,Potency,[5],inactive
same,outcome,[6],inactive
same,Potency,[7],inactive
same,outcome,[8],inactive
same,outcome,[9],inactive
same,Potency,[10],inactive
same,outcome,[11],inactive
same,max response,[12],-4.48%
same,outcome,[13],inactive
same,outcome,[14],inactive
same,outcome,[15],inactive
same,outcome,[17],inactive
CC(C)CCCC(C)(C)O,Potency,[1],inactive
same,outcome,[2],inactive
same,outcome,[3],inactive
same,outcome,[4],inactive
same,Potency,[5],inactive
same,outcome,[6],inactive
same,outcome,[8],inactive
same,outcome,[9],inactive
same,Potency,[10],inactive
same,Potency,[16],inactive
same,outcome,[11],inactive
same,max response,[12],-4.36%
same,outcome,[13],inactive
same,outcome,[14],inactive
same,outcome,[15],inactive
same,outcome,[17],inactive
same,Potency,[18],inactive
CC(C)=O,Potency,[1],inactive
same,outcome,[2],inactive
same,outcome,[3],inactive
same,outcome,[4],inactive
same,Potency,[5],inactive
same,outcome,[6],inactive
same,Potency,[7],inactive
same,outcome,[8],inactive
same,Potency,[10],inactive
same,outcome,[11],inactive
same,max response,[12],0.384%
same,outcome,[13],inactive
same,outcome,[14],inactive
same,outcome,[15],inactive
same,outcome,[17],inactive
same,Potency,[18],inactive
Oc1cn2c(n1)Nc1ccc(Cl)c(Cl)c1C2,Potency,[1],0.73 µM (active)
same,"activity change, negative = cytotoxicity",[2],-1.47% [at 15.8 µM]
same,activation (H2AX phosphorylation),[3],-0.0397% [at 31.6 µM]
same,activation,[4],-0.566% [at 15.8 µM]
same,"activity change, negative = cytotoxicity",[5],0.633% [at 31.6 µM]
same,"activity change, negative = cytotoxicity",[6],-0.765% [at 15.8 µM]
same,cytotoxicity,[8],0.503% [at 15.8 µM]
same,"activity change, negative = cytotoxic",[9],-4.5% [at 15.8 µM]
same,cytotoxicity increase,[10],2.17% [at 15.8 µM]
same,"activity change, negative = cytotoxicity",[16],6.18% [at 15.8 µM]
same,"viability change, negative = cytotoxic",[11],-0.13% [at 15.8 µM]
same,max response,[12],10.9%
same,activity change,[13],-3.58% [at 15.8 µM]
same,cytotoxicity increase,[14],-4.2% [at 15.8 µM]
same,"activity change, negative = cytotoxic",[15],-1.97% [at 15.8 µM]
same,cytotoxicity,[17],-5.44% [at 15.8 µM]
same,cytotoxicity increase,[18],-8.09% [at 15.8 µM]
O=C(O)c1ccc(Cl)cc1Cl,Potency,[1],inactive
same,outcome,[2],inactive
same,outcome,[3],inactive
same,outcome,[4],inactive
same,Potency,[5],inactive
same,outcome,[6],inactive
same,Potency,[7],inactive
same,outcome,[8],inactive
same,outcome,[9],inactive
same,Potency,[10],inactive
same,Potency,[16],inactive
same,outcome,[11],inactive
same,max response,[12],7.46%
same,outcome,[13],inactive
same,outcome,[15],inactive
same,outcome,[17],inactive
same,Potency,[18],inactive
